Laboratory results as given in PubChem BioAssay (EPA / NIEHS).
Inconclusive results are not listed. Active and inactive are the calls of the source. How the source made its calls, unless noted: active means hit-call score of the fitted dose curve at least 0.9, where 1 is the maximum; inactive means score below 0.9.

Columns and labels:
[1] = ACEA_ER_80hr: ACEA Biosciences xCELLigence Real-Time Cell Analysis on Estrogen Receptor Agonism for Proliferation (AID 2282667; active means hit-call score of the fitted dose curve at least 0.9, where 1 is the maximum); settings: T47D proliferation, impedance (xCELLigence), 80 h
In short: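 Impedance readout (RT-CES) of T47D proliferation at 80 h post-dose; gain of signal vs DMSO baseline. Compounds: 8 conc, 1:4 serial, top 100 uM final, ≤0.5% DMSO; biological duplicate.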

[2] = APR_HepG2_CellCycleArrest_24hr: Apredica 24-hour HepG2 Assay for Cell Cycle Arrest (AID 2282905); settings: imaging, actives raise or lower the signal;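 further: cell cycle arrest scored as ratio of 2N to 4N nuclear DNA content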
In short: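 Readout: Hoechst 33342 nuclear DNA content by high-content fluorescent imaging, six images/well, 20x. Human HepG2 liver cells, 24 hr compound exposure, 0.39–200 uM, final DMSO 0.5% v/v. Gain or loss fitted relative to DMSO baseline.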

[3] = APR_HepG2_NuclearSize_24hr: Apredica 24-hour HepG2 Assay for Nuclear Size (AID 2282907); settings: high-content imaging, actives raise or lower the signal
In short: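 Read-out: nuclear diameter from Hoechst 33342 (2 ug/mL) imaging of fixed HepG2 cells, 20x, six fields/well. Compounds ran at 0.39–200 uM for 24 hr, 0.5% DMSO final. Gain or loss was fitted bidirectionally relative to the DMSO baseline.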

[4] = APR_HepG2_CellLoss_24hr: Apredica 24-hour HepG2 Assay for Cell Loss (AID 2282908); settings: high-content imaging;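 on AC50: fit in both directions so a hit may be cell loss or gain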
In short: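 Read-out: Hoechst 33342-stained nuclei counted by automated fluorescence imaging after formaldehyde fixation and Triton permeabilization. Ten concentrations, 0.39 to 200 uM, duplicate wells, 0.5% DMSO final. Gain or loss of signal fitted relative to DMSO baseline.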

[5] = APR_HepG2_MicrotubuleCSK_24hr: Apredica 24-hour HepG2 Assay for Microtubule CSK Stabilty (AID 2282909); settings: HepG2 microtubule cytoskeleton imaging, actives raise or lower the signal
In short: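 Read-out: alpha-tubulin immunofluorescence intensity by automated high-content imaging of fixed HepG2 cells after 24 h compound treatment. Ten concentrations, 0.39 to 200 uM, in duplicate; DMSO 0.5% v/v. Taxol positive control; DMSO-normalized bidirectional curve fitting.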

[6] = APR_HepG2_MitoticArrest_24hr: Apredica 24-hour HepG2 Assay for Mitotic Arrest (AID 2282910); settings: high-content imaging, actives raise or lower the signal
In short: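 Treatment lasted 24 hr in the human HepG2 line at 0.39–200 uM, solvent held at 0.5% DMSO. Fixed cells were stained with Hoechst 33342 and anti-phospho-histone H3, imaged at 20x, and analysed by gain- or loss-of-signal fitting against DMSO.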

[7] = APR_HepG2_MitoMembPot_24hr: Apredica 24-hour HepG2 Assay for Mitochondrial Membrane Potential (AID 2282911); settings: imaging, actives raise or lower the signal
In short: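 HepG2, 24 hr dosing, 10 concentrations 0.39–200 uM, 0.5% DMSO final. Live-cell MitoTracker Red CMXRos 250 nM 30 min, then 3.7% formaldehyde fix. HCS fluorescence imaging, 20x; bidirectional fit vs DMSO baseline.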

[8] = APR_HepG2_MitoMass_24hr: Apredica 24-hour HepG2 Assay for Mitochondrial Mass (AID 2282912); settings: high-content imaging, actives raise or lower the signal
In short: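 HepG2, 24 hr dosing, 10 concentrations 0.39–200 uM in duplicate, DMSO 0.5% final. MitoTracker Red CMXRos 250 nM, 30 min pre-fix; 3.7% formaldehyde fix. Imaging-based fluorescence intensity; gain/loss fit vs DMSO baseline.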

[9] = APR_HepG2_p53Act_24hr: Apredica 24-hour HepG2 Assay for p53 Activation (AID 2282913); settings: high-content imaging, actives raise or lower the signal;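 further: p53 protein immunofluorescence averaged per cell in HepG2 with Hoechst nuclei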
In short: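 Read-out: Cy5 immunofluorescence for p53 in fixed, permeabilized HepG2, imaged by HCS with Hoechst-defined nuclei. Dosing was 24 hr at 0.39–200 uM in 0.5% DMSO. Curves were fitted bidirectionally relative to DMSO.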

[10] = APR_HepG2_CellCycleArrest_72hr: Apredica 72-hour HepG2 Assay for Cell Cycle Arrest (AID 2282914); settings: high-content imaging, actives raise or lower the signal
In short: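 HepG2, 72 hr exposure, 10-point 0.39–200 uM, duplicate, 0.5% DMSO final. Fix 3.7% formaldehyde 30 min RT, Triton X-100 0.5%, Hoechst 33342 2 ug/mL. ArrayScan 20x, six fields/well; DNA content per nucleus; bidirectional fit vs DMSO.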

Measured: AC50

COc1cc(C=O)ccc1O
inactive: all assays above

CCCCCC(=O)O
inactive: all assays above

C=CCOC(=O)c1ccccc1C(=O)OCC=C
inactive: all assays above

Nc1nc(N)c2nc(CNc3ccc(C(=O)N[C@@H](CCC(=O)O)C(=O)O)cc3)cnc2n1
inactive: all assays above

O=[N+]([O-])C(CO)(CO)CO
inactive: all assays above

CC1(C)CC(N=C=O)CC(C)(CN=C=O)C1 (stereo not given)
active: [10] 92.5 µM
inactive: all other assays above

CCCCCCCCCCO
active: [1] 19.8 µM
inactive: all other assays above

COc1ccc2c(c1)c(CC(=O)O)c(C)n2C(=O)c1ccc(Cl)cc1
active: [2] 76.4 µM | [10] 100 µM
inactive: all other assays above

CN1CCN(Cc2cc(-c3ccc4[nH]c(=O)oc4c3)co2)[C@@H](c2ccc(F)cc2)C1
active: [4] 89.7 µM | [5] 148 µM | [6] 42.1 µM | [9] 65.2 µM | [10] 83.5 µM
inactive: [1] | [2] | [3] | [7] | [8]

COc1cccc2c1C(=O)c1c(O)c3c(c(O)c1C2=O)C[C@@](O)(C(=O)CO)C[C@@H]3O[C@H]1C[C@H](N)[C@H](O)[C@H](C)O1
active: [2] 4.04 µM | [6] 1.72 µM | [8] 24.6 µM | [9] 0.276 µM | [10] 3.58 µM
inactive: all other assays above

Cc1cccc([N+](=O)[O-])c1C
inactive: all assays above

COc1cc(S(=O)(=O)O)c(C)cc1N=Nc1c(O)ccc2cc(S(=O)(=O)O)ccc12
active: [7] 100 µM
inactive: all other assays above

CC1=C(/C=C/C(C)=C/C=C/C(C)=C/CO)C(C)(C)CCC1
active: [4] 90.6 µM | [6] 81.6 µM | [8] 113 µM | [9] 85.8 µM | [10] 56.3 µM
inactive: [1] | [2] | [3] | [5] | [7]

CC(C)(C)c1cc(O)c(C(C)(C)C)cc1O
active: [4] 53.6 µM | [6] 83.6 µM | [8] 82.8 µM | [9] 79.8 µM | [10] 51.3 µM
inactive: [1] | [2] | [3] | [5] | [7]

CNC(=O)[C@H]1O[C@@H](n2cnc3c(NCc4cc(Cl)ccc4OCc4cc(C)no4)ncnc32)[C@H](O)[C@@H]1N
active: [7] 0.0385 µM
inactive: all other assays above

CC(=O)OCCOCCOCCOC(C)=O
inactive: all assays above

Cc1nc(C)nc(N2C[C@@H](C)N(c3ccnc([C@@H](C)O)n3)[C@@H](C)C2)n1
inactive: all assays above

Nc1ccccc1N
active: [2] 15.8 µM | [4] 12.9 µM | [9] 32.3 µM | [10] 5.63 µM
inactive: all other assays above

CCCCC(CC)COC(=O)CC(C(=O)OCC(CC)CCCC)S(=O)(=O)O (stereo not given)
active: [4] 126 µM | [6] 105 µM | [9] 104 µM
inactive: all other assays above

Cc1cc(=O)[nH]c(=S)[nH]1
inactive: all assays above

CCNc1cccc(C)c1
inactive: all assays above

COc1ccc(C)cc1N
inactive: all assays above
